According to PubChem BioAssay (NCATS):
Results filed as inconclusive are left out. Entries that show only a call come without a potency. Active and inactive are the calls of the source. Calls come from the whole dose curve; as a rule, active = well fitted inhibition curve with a large enough effect; inconclusive = small, poorly fitted or top-dose-only effect; inactive = flat fitted curve, though single readings scatter.

Assays:
Assay in all cases: qHTS profiling for inhibitors of Plasmodium falciparum proliferation (AID 504749); note: nearly all actives have a fitted effect of over 60% in size
Details in all cases: P. falciparum in erythrocytes, SYBR Green DNA, 72 h; series mostly up to 28.7 µM
[1] = system: CP266
Procedure, shortened: (§1)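 Parasite proliferation within erythrocytes, 72 h exposure. Endpoint: SYBR Green I fluorescence after overnight lysis at room temperature. Controls: 0.29 uM artemisinin, DMSO.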

[2] = system: CP286
Procedure, shortened: as §1

[3] = system: CP325
Procedure, shortened: as §1

[4] = system: CP268
Procedure, shortened: as §1

[5] = system: CP269
Procedure, shortened: as §1

[6] = system: CP291
Procedure, shortened: as §1

[7] = system: CP297
Procedure, shortened: as §1

[8] = system: CP305
Procedure, shortened: as §1

[9] = system: CP315
Procedure, shortened: as §1

[10] = system: CP329
Procedure, shortened: as §1
Potency is the fitted concentration of half-maximal effect.

Compound	Potency [1]	Potency [2]	Potency [3]	Potency [4]	Potency [5]	Potency [6]	Potency [7]	Potency [8]	Potency [9]	Potency [10]
C=CCN=C=S	inactive	inactive	inactive	–	–	–	–	–	–	–
COc1ccc2c(c1OC)C(=O)OC2C1c2cc3c(cc2CCN1C)OCO3 (stereo not given)	–	inactive	–	–	–	–	–	–	–	–
O=[N+]([O-])c1cc(I)c(O)c(I)c1	–	inactive	inactive	inactive	inactive	inactive	inactive	inactive	inactive	inactive
OC(c1ccccc1)(c1ccccc1)C1CN2CCC1CC2 (stereo not given)	–	inactive	inactive	inactive	inactive	inactive	–	inactive	inactive	inactive
C[C@@H](Cc1ccccc1)NCCC(c1ccccc1)c1ccccc1	–	–	inactive	–	–	–	–	–	inactive	inactive
CC(C)(C)c1cc(O)ccc1O	inactive	3.98 µM (active)	–	–	13.5 µM (active)	15.1 µM (active)	12 µM (active)	13.5 µM (active)	inactive	inactive
C=CCC1(C(C)CCC)C(=O)N=C(S)NC1=O (stereo not given)	inactive	inactive	–	–	–	–	–	–	–	–
c1ccc(C2(N3CCCC3)CCCCC2)cc1	inactive	10 µM (active)	–	–	–	–	15.1 µM (active)	–	–	–
c1cc2c(c(NC3=NCCN3)c1)CCCC2	inactive	inactive	inactive	–	–	–	–	–	–	–
CCCN1CCCC2Cc3[nH]ncc3CC21 (stereo not given)	–	inactive	–	–	–	–	–	–	–	–
CCN(CC)C(=O)/C(Cl)=C(\C)OP(=O)(OC)OC	–	inactive	–	–	–	–	13.5 µM (active)	–	–	–
CN1CCCC(=C(c2cccs2)c2cccs2)C1	inactive	–	–	–	inactive	–	–	–	inactive	–
O=P(O)(O)C(Cl)(Cl)P(=O)(O)O	–	inactive	inactive	inactive	inactive	inactive	inactive	inactive	inactive	inactive
CCCC(=O)OC(C(Cl)(Cl)Cl)P(=O)(OC)OC (stereo not given)	inactive	inactive	–	inactive	inactive	inactive	inactive	inactive	–	inactive
CCC1(c2ccccc2)C(=O)NC(=O)N(C)C1=O (stereo not given)	inactive	inactive	inactive	inactive	–	inactive	inactive	–	inactive	inactive
C[C@H]1CCC[C@H](O)CCCCCc2cc(O)cc(O)c2C(=O)O1	inactive	inactive	inactive	inactive	inactive	inactive	–	inactive	inactive	inactive
